PubChem BioAssay AID686978 (National Center for Advancing Translational Sciences (NCATS), 2013)
Out of some 420,000 compounds screened, about 64,000 (15%) were called active. Roughly 27% stayed inconclusive and do not appear here. The call rests on the fitted dose curve; in most records, active means well fitted inhibition curve with a large enough effect; inconclusive means small, poorly fitted or top-dose-only effect; inactive means flat fitted curve, though single readings scatter. These entries were drawn from the full list. Entries that show only a call come without a potency.

Test: qHTS for Inhibitors of human tyrosyl-DNA phosphodiesterase 1 (TDP1): qHTS in cells in absence of CPT; further: nearly all actives have a fitted effect of over 55% in size
Conditions: DT40 Tdp1-/- hTDP1 cells, no CPT, ATP luminescence, 48 h; activity change, negative = growth inhibition: at 46.2 µM (top of the series)
Procedure, shortened: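 Seeded 400 DT40-hTDP1 cells/well (vehicle DMSO, no 20 nM CPT); pinned compounds; ≥48 hr at 37 °C; CellTiter-Glo luminescence as viability measure.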
Potency means the concentration at half of the fitted maximal effect.

SMILES	Potency
Cc1cnc(CN(C)C(=O)CC2C(=O)NCCN2Cc2cccc(F)c2F)[nH]1 (stereo not given)	inactive
COc1ccc2sc(-c3ccc(N(C)C)cc3)c(-c3ccc4cc[nH]c4c3)c2c1	inactive
Cc1c(/C=N\NC(=O)c2cc3ccccc3o2)c2ccccc2n1C	3.66 µM (active)
COc1ccc(NC(=O)CN(C)C(=O)CC2CCCCC2)cc1	inactive
Cc1ccc(C=O)cc1Cl	inactive
CC(C)(C)c1ccc(C(=O)N2CCC(C(=O)N3CCCCC3)CC2)cc1	inactive
O=S(=O)(NCCc1ccc(Cl)cc1)c1cccs1	inactive
Cc1ccc(-c2nn(CCC(=O)Nc3ccc(Cl)c(Cl)c3)c(=O)c3ccccc23)cc1	23.1 µM (active)
O=C(CN1C(=O)C2C3C=CC(C3)C2C1=O)NCCc1ccccc1Cl (stereo not given)	inactive
COc1ccccc1CC(=O)Nc1ccc(S(=O)(=O)N2CCCC2)cc1	inactive
Cc1ccc(N2C(=O)CC(N3CCSCC3)C2=O)c(C)c1 (stereo not given)	inactive
O=C(Nc1cccc2cccnc12)c1cccc(N2C(=O)CCC2=O)c1	inactive
CCC(C(=O)NC1CCCC1)N(C(=O)c1snc(C(N)=O)c1N)c1ccc2c(c1)OCCO2 (stereo not given)	inactive
COc1ccc(OC)c(-c2csc(NC(=O)COC(=O)C3CC3)n2)c1	inactive
O=C(COC(=O)CCc1c[nH]c(=O)[nH]1)Nc1ccccc1Cl	inactive
Cc1ccccc1C(=O)N1CCN(c2ccc(NC(=O)c3cccs3)cc2)CC1	16.4 µM (active)
COn1c(=O)c(=O)n(OC)c2ccccc21	inactive
O=C(Nc1cccnc1)c1cc([N+](=O)[O-])ccc1Cl	inactive
COCc1cc(C)nc(SCC(=O)Nc2cccc(C)c2)c1C#N	inactive
O=C(Nc1ccc(S(=O)(=O)Nc2nccs2)cc1)c1cccc(S(=O)(=O)N2CCOCC2)c1	inactive
COc1ccc(S(=O)(=O)N(C)C[C@H]2Oc3c(NC(=O)Nc4ccc5c(c4)OCO5)cccc3C(=O)N([C@H](C)CO)C[C@@H]2C)cc1	20.6 µM (active)
NC(=O)CC[C@@H]1NC(=O)[C@@H]2CCCN2C(=O)c2cc([N+](=O)[O-])cc(F)c2NCCC[C@@H](C(N)=O)NC1=O	inactive
CCc1nnc(NC(=O)CSc2nc3c(c(=O)n2-c2ccccc2OC)SCC3)s1	inactive
O=C(c1cnc(Cl)c(Cl)c1)N1CCN(S(=O)(=O)c2ccc(F)cc2)CC1	inactive
O=C(CCNC(=O)c1ccccc1Cl)NN=Cc1ccco1	inactive
CC(C)NC(=O)/C(C#N)=C\c1ccc(N(C)C)c(Br)c1	inactive
O=C(NC(C(=O)NCCN1CCOCC1)C12CC3CC(CC(C3)C1)C2)C1CCCCC1 (stereo not given)	inactive

SMILES	Potency
CCOC(=O)CSc1nnc(CNC(=O)Cc2ccccc2)n1-c1ccccc1OC	inactive
Cc1ccccc1C(=O)Nc1ccccc1NC(=O)c1ccccc1C	inactive
Cc1cc(C(=O)CSc2nc(N)cc(=O)[nH]2)c(C)n1-c1cccc(F)c1	4.61 µM (active)
O=C(c1cccc(S(=O)(=O)N2CCOCC2)c1)N1CCOCC1	inactive
COC(=O)CC1=NN(c2ccccc2)C(=O)C1	inactive
NC(=O)Nc1ccc(/C=C/c2ccnc3ccccc23)cc1	12.6 µM (active)
COc1ccc(S(=O)(=O)N2CCN(C)CC2)c(C)c1	inactive
NC(=S)NN=C1CCCC(C(F)(F)F)C1 (stereo not given)	23.1 µM (active)
CC1CCCC(NC(=O)c2cc(S(=O)(=O)N3CCCCC3)ccc2Cl)C1C (stereo not given)	25.9 µM (active)
Clc1ccc(Nc2ccc3ccccc3n2)cc1	inactive
Cc1ccc(CNC(=O)c2ccc3c(c2)S(=O)(=O)c2ccccc2C3=O)cc1	inactive
COc1ccccc1OCC(=O)Nc1ccccc1C(=O)NC1CC1	inactive
O=C(c1ccco1)N1CCC2(CC1)CN(c1ncccn1)C2	inactive
COc1cc(C(=O)N(Cc2ccc(N(C)C)cc2)C2CCS(=O)(=O)C2)cc(OC)c1OC (stereo not given)	inactive
COc1ccccc1CNc1cc(-c2ccccc2CN(C)C)ncn1	inactive
CC(NC(=O)CN1CCN(Cc2ccc(Cl)cc2)C1=O)c1ccc2c(c1)OCCO2 (stereo not given)	inactive
Cc1cc([N+](=O)[O-])nn1Cc1ccc(F)cc1	inactive
Cc1ccc(Oc2nc(-c3ccccn3)nc3ccccc23)cc1	18.4 µM (active)
COc1ccc(/C=C(\C#N)C(=O)ONC2=NCCCCC2)cc1	20.6 µM (active)
Cc1cc(C(=O)NNC(=O)c2cccc(S(=O)(=O)N3CCOCC3)c2)c2ccccc2n1	inactive
O=[N+]([O-])c1ccc(N2CCN(c3ccc(O)cc3)CC2)c(Cl)c1	13 µM (active)
Cc1ccc(C)c(NC(=O)c2ccc3nccnc3c2)c1	inactive
CCOc1ccc(/C=C(/NC(=O)c2ccccc2)C(=O)NCCC(=O)O)cc1	inactive
CCCCN(CC)CCNC(=O)c1[nH]c(C)c(C(C)=O)c1C	inactive
COc1ccc(CCNC(=O)c2ccc3c(c2)nc(C)n3-c2ccc(Br)cc2)cc1OC	20.6 µM (active)
CCOc1n[nH]c(-c2ccccc2)n1	inactive
CCc1ccc(OCC2c3cc(OC)c(OC)cc3CCN2C(C)=O)cc1 (stereo not given)	13 µM (active)

SMILES	Potency
CCOc1cc(C)ccc1OCc1nnc(SCC(=O)Nc2cccc(C(=O)O)c2)n1-c1ccccc1	inactive
CCOc1ccc2nc(NCCNS(=O)(=O)c3ccccc3)c(C#N)cc2c1	inactive
Cc1ccc(C(=O)N/N=C/c2sc(=O)n(Cc3cccc(C(=O)O)c3)c2Cl)cc1	inactive
CC(=O)Nc1ccc(S(=O)(=O)N2CCSCC2)cc1	inactive
Cc1ccc(-n2c(C)nnc2SCC(=O)NC2CC2)cc1	inactive
COc1ccccc1-c1cc2nc(C)c(CCC(=O)O)c(C)n2n1	inactive
Cc1nc(N2CCOCC2)c2c(C)c(C(=O)Nc3ccc(C(F)(F)F)cc3)sc2n1	18.4 µM (active)
O=C(COC(=O)c1ncc(Cl)c(Cl)c1Cl)NC1CCS(=O)(=O)C1 (stereo not given)	inactive
Cc1ccc2c(c1)N(CCCC(=O)NCc1cccnc1)C(=O)CO2	inactive
COc1cc(=O)n2c(c1C(=O)NCc1ccco1)CCN(Cc1ccccc1)CC2	inactive
O=C(O)CCC(=O)N(Cc1ccco1)c1nc(-c2ccccc2)cs1	inactive
COC(=O)c1cc2n(n1)CCCNC2=O	inactive
COC(=O)C[C@H]1C[C@@H]2c3cc(N(C)C)ccc3O[C@@H]2[C@H](CO)O1	inactive
N#CC1=C(N)N(c2ccccc2)C2=C(C(=O)CCC2)C1c1ccccc1 (stereo not given)	inactive
Cn1nnnc1SCC(=O)Nc1cccc(S(=O)(=O)N2CCCCC2)c1	inactive
COc1ccc(Br)cc1C(=O)Nc1cccc(C)c1C	inactive
CC(=O)c1ccc(NC(=O)COc2ccccc2-c2nc(-c3ccccc3)no2)cc1	inactive
O=C1CCC(C(=O)N2CCC(O)(c3ccccc3)CC2)CN1CCc1ccccc1 (stereo not given)	inactive
CC(C)CCn1cnc2c1c(=O)n(CC(=O)NC(N)=O)c(=O)n2Cc1ccccc1	inactive
COc1cc(/C=C2/C(=O)NN(c3cccc(Cl)c3)C2=O)cc(Br)c1O	inactive
CCOC(=O)c1ccc2[nH]c3c(c2c1)CCCC3NC=O (stereo not given)	inactive
O=C(Nc1cccc(S(=O)(=O)NC2=NCCC2)c1)C1CCCCC1	inactive
COc1ccccc1Oc1ccc(N2CC(C(=O)OCC(=O)c3ccc(F)cc3)CC2=O)cc1 (stereo not given)	inactive
CCOC(=O)c1nn(-c2ccccc2F)c2nc(Nc3ccccc3)cc(=O)n12	inactive
CCC(C(=O)NCc1ccccc1)n1c(Cc2cc(F)cc(F)c2)nc2ccccc21 (stereo not given)	16.4 µM (active)
CCOC(=O)c1ccccc1C(=O)N1CCOCCOCCOCC1	inactive
CN=C1SC(CC(=O)Nc2ccc(C(=O)O)cc2)C(=O)N1C (stereo not given)	inactive

SMILES	Potency
Cc1ccc2[nH]c(=O)c(CN(CC3COCCO3)C(=O)Nc3ccccc3C)cc2c1 (stereo not given)	inactive
COC(=O)c1cc(C(=O)NC(C)C2CC3CCC2C3)cc([N+](=O)[O-])c1 (stereo not given)	20.6 µM (active)
Cc1ccc2cc(C)c(N3CCN(c4ccc(F)cc4)CC3)nc2c1	inactive
CCCCC(CC)CNC(=O)C1CCN(S(=O)(=O)c2cccc3nsnc23)CC1 (stereo not given)	inactive
Cc1ccc(-c2n[nH]c(=S)n2/N=C/c2cc3c(cc2[N+](=O)[O-])OCO3)cc1	inactive
COc1cc(C)c(Cl)cc1S(=O)(=O)n1ccnc1	inactive
CC1CCN(C(=O)Cn2nnnc2CN2CCOCC2)CC1	inactive
O=C(COC(=O)CNS(=O)(=O)c1ccc(F)c(F)c1F)NC1CCCC1	inactive
CCCCn1c(N)c(N(CC(C)C)C(=O)c2cccc(S(=O)(=O)N3CC(C)OC(C)C3)c2)c(=O)[nH]c1=O (stereo not given)	inactive
CN(C(=O)CN1C(=O)CCSc2ccc(S(=O)(=O)N3CCCC3)cc21)c1ccccc1	inactive
COc1cc(S(=O)(=O)Nc2ncn[nH]2)ccc1Cl	inactive
CCOC(=O)c1c(N)sc(C(C)=O)c1C	inactive
CCOC(=O)c1c(NC(=O)C2(C)Cc3ccccc3C(=O)O2)sc2c1CCCC2 (stereo not given)	16.4 µM (active)
CC1=NNC(=O)C1Cc1c(Cl)cccc1Cl (stereo not given)	inactive
CN(C)C(=O)c1cc(Br)ccc1Cl	inactive
O=c1c2c(-c3ccccc3)ccnc2[nH]n1-c1ccccc1	inactive
Cn1c(=O)c2c(nc(SCC(=O)Nc3ccc(F)cc3)n2Cc2ccccc2)n(C)c1=O	4.61 µM (active)
C=CCNC(=S)/N=c1/ccccn1Cc1ccccc1	1.84 µM (active)
Cc1c(Cc2ccccc2)c(=O)oc2cc(OCC(N)=O)ccc12	inactive
CCN1C(=NCCc2cccnc2)N[C@@H](c2ccccc2)[C@H](C(=O)OC)[C@H]1C	inactive
O=C(CN1CCCCC1)Nc1ccccc1Cl	inactive
O=C(COC(=O)c1ccc(N2CCCC2=O)cc1)c1ccc(OC(F)F)cc1	inactive
COc1ccc(CN(C)CCn2cc(C(=O)N3CCSCC3)nn2)cc1C	inactive
CC(=O)Nc1ccc(NC(=S)NC(=O)/C=C/c2ccccc2)cc1	inactive
